From PubChem BioAssay (Tox21)
Where “and” joins values, the source holds several entries; their conditions need not be identical. Equal values may be shown once. Results filed as inconclusive are left out. Where a call stands in place of a potency, no number is given. Where a structure was tested more than once in an assay, its records may differ in their call. Calls of active or inactive are those of the source. Unless noted, the call rests on the fitted dose curve; in most records, active means well fitted curve in the direction sought with a large enough effect in the repeat runs; inconclusive means weak or mixed curves; inactive means no such curve, though single readings can be large; an effect the other way counts as inactive or inconclusive.

Legend:
[1] = qHTS assay to identify small molecule antagonists of the glucocorticoid receptor (GR) signaling pathway - cell viability counter screen (AID 720693); further: nearly all actives have a fitted effect of over 55% in size
[2] = qHTS assay for identifying genotoxic compounds that show differential cytotoxicity against isogenic chicken DT40 cell lines with known DNA damage response pathways - wild type cell line (AID 743012); further: nearly all actives have a fitted effect of over 60% in size; further: potency means the concentration at half of the fitted maximal effect
Procedure, shortened: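 Using parental DT40 (300 cells/well), compounds delivered in DMSO incubate 40 h at 37 C/5% CO2. CellTiter-Glo reagent then stands 30 min at room temperature, and luminescence gives cell viability.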

[3] = qHTS assay for identifying genotoxic compounds that show differential cytotoxicity against isogenic chicken DT40 cell lines with known DNA damage response pathways - Rev3 mutant cell line (AID 743014); further: nearly all actives have a fitted effect of over 55% in size; further: potency means the concentration at half of the fitted maximal effect
[4] = qHTS assay for identifying genotoxic compounds that show differential cytotoxicity against isogenic chicken DT40 cell lines with known DNA damage response pathways - Rad54/Ku70 mutant cell line (AID 743015); further: nearly all actives have a fitted effect of over 60% in size; further: potency means the concentration at half of the fitted maximal effect
[5] = qHTS assay to identify small molecule antagonists of the androgen receptor (AR) signaling pathway - cell viability counter screen (AID 743033; further: nearly all actives have a fitted effect of over 45% in size)
[6] = qHTS assay to identify small molecule antagonists of the androgen receptor (AR) signaling pathway using the MDA cell line - cell viability counter screen (AID 743041; further: nearly all actives have a fitted effect of over 45% in size; further: potency means the concentration at half of the fitted maximal effect)
Procedure, shortened: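 MDA-kb2 AR-luc cells (MMTV-luciferase, AR/GR responsive) treated with compounds plus R1881 agonist for 16 h at 37C. CellTiter-Fluor added at 15.5 h; fluorescence read after 30 min in the same wells.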

[7] = biological target: Androgen receptor (Homo sapiens) (UniProt P10275); experiment: qHTS assay to identify small molecule antagonists of the androgen receptor (AR) signaling pathway (AID 743035; active means well fitted inhibition curve with a large enough effect in the signal ratio in the repeat runs, not every such curve was filed as active; the % refers to the signal ratio)
Sequence of Androgen receptor (Homo sapiens) (P10275 whole entry, looked up): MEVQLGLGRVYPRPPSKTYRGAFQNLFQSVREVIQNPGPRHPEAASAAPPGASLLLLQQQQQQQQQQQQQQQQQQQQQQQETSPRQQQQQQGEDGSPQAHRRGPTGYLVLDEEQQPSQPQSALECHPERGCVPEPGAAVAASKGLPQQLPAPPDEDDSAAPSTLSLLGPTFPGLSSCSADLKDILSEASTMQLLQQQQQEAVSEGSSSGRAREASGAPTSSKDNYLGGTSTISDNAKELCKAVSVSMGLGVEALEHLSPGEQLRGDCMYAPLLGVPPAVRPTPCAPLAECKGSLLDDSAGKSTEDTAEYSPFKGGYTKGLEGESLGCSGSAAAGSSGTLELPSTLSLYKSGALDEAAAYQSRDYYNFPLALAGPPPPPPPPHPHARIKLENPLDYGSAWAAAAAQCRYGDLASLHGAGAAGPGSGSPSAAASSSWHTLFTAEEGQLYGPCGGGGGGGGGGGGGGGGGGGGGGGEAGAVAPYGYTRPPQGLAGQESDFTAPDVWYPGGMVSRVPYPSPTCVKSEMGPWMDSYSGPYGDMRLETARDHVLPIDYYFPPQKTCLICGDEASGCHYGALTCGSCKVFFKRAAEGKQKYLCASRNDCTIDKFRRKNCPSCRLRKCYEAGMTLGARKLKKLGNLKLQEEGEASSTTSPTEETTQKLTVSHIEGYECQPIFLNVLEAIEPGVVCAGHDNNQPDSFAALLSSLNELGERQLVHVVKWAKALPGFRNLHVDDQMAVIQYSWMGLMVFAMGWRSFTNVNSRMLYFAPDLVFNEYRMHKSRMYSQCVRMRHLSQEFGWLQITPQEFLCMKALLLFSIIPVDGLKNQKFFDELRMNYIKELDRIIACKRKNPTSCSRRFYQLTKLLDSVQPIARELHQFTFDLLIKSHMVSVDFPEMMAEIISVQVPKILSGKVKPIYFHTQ
Procedure, shortened: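 Using qHTS, AR-UAS-bla GripTite HEK293 cells received compound, then R1881, and were cultured 16 h at 37C/5% CO2 before a 2 h room-temperature LiveBLAzer B/G FRET substrate step and fluorescence measurement.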

[8] = biological target: Androgen receptor (Homo sapiens) (UniProt P10275); experiment: qHTS assay to identify small molecule agonists of the androgen receptor (AR) signaling pathway using the MDA cell line (AID 743040; further: nearly all actives have a fitted effect of over 20% in size)
Procedure, shortened: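 MDA-kb2 breast carcinoma cells carrying MMTV-luciferase (responsive to AR and GR), plated 5 h then treated 16 h with compounds at 37C, 0% CO2. Read-out was ONE-Glo luminescence after 30 min at room temperature.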

[9] = biological target: Androgen receptor (Homo sapiens) (UniProt P10275); experiment: qHTS assay to identify small molecule antagonists of the androgen receptor (AR) signaling pathway using the MDA cell line (AID 743042; further: nearly all actives have a fitted effect of over 55% in size)
Procedure, shortened: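 MDA-kb2 breast carcinoma cells carrying MMTV-luciferase (AR/GR responsive) were co-treated with compounds and the agonist R1881 for 16 h at 37C. Inhibition read as ONE-Glo luminescence; CellTiter-Fluor fluorescence measured in parallel for cytotoxicity.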

[10] = biological target: Androgen receptor (Homo sapiens) (UniProt P10275); experiment: qHTS assay to identify small molecule agonists of the androgen receptor (AR) signaling pathway (AID 743036; active means well fitted activation curve with a large enough effect in the signal ratio in the repeat runs, with a control signal flat, not every such curve was filed as active; the % refers to the signal ratio)
Procedure, shortened: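 Quantitative HTS of the Tox21 10K library in HEK293 cells bearing a stably integrated UAS-controlled beta-lactamase reporter. Compound exposure lasted 16 h at 37C. Reporter activity was detected by FRET substrate fluorescence after 2 h at room temperature.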

SMILES	Potency [1]	Potency [2]	Potency [3]	Potency [4]	Potency [5]	Potency [6]	Potency [7]	outcome [8]	Potency [9]	outcome [10]
CCOC(C)=O	inactive	inactive	inactive	inactive	inactive	inactive				
CCCCOc1ccc(OCCCN2CCOCC2)cc1	inactive	2.54 µM (active)	1.01 µM (active)	2.27 µM (active)	inactive	inactive				
COc1ccccc1Oc1c(NS(=O)(=O)c2ccc(C(C)(C)C)cc2)nc(-c2ncccn2)nc1OCCO	inactive	inactive	inactive	inactive	inactive	inactive				
Cc1ccco1	inactive	inactive	inactive	inactive	inactive	inactive				
O=C(O)C[C@H](NC(=O)OCc1ccccc1)C(=O)O	inactive	inactive	inactive	inactive	inactive	inactive				
O[C@@H]1CO[C@H]2[C@@H]1OC[C@@H]2O	inactive	inactive	inactive	inactive	inactive	inactive				
CCCCCCCC/C=C\CCCCCCCCO	inactive	inactive	inactive	inactive	inactive	inactive				
C=C(C)C(=O)OCCCCCCCCCCCCC	inactive	inactive	inactive	inactive	inactive	inactive				
CCOC(=O)c1ccc(C#Cc2ccc3c(c2)C(C)(C)CCS3)nc1	inactive	23.7 µM (active)	29.8 µM (active)	29.8 µM (active)	inactive	inactive				
CCC=CC#N	inactive	inactive	inactive	inactive	inactive	inactive				
COc1ncnc(NS(=O)(=O)c2ccc(N)cc2)c1OC	inactive	inactive	inactive	inactive	inactive	inactive				
Cc1ccc(CO)cc1	inactive	inactive	inactive	inactive	inactive	inactive				
CCCCCCCCN	inactive	inactive	inactive	inactive	inactive	inactive				
CCCC(=O)C(=O)O	inactive	inactive	inactive	inactive	inactive	inactive				
CO[C@]1(NC(=O)CSC(F)F)C(=O)N2C(C(=O)O)=C(CSc3nnnn3CCO)CO[C@H]21	inactive	inactive	inactive	inactive	inactive	inactive				
O=c1[nH]c2ccc(Cl)cc2o1	inactive	inactive	inactive	inactive	inactive	inactive				
C=Cc1ccc(S(=O)(=O)O)cc1	inactive	inactive and 30.6 µM (active)	inactive and 38.6 µM (active)	inactive and 2.17 µM (active)	inactive	inactive				
C[C@@]12CCC[C@H]1[C@@H]1CC[C@H]3C[C@@H](O)CC[C@]3(C)[C@H]1CC2	inactive	inactive	inactive	inactive	inactive	inactive				

SMILES	Potency [1]	Potency [2]	Potency [3]	Potency [4]	Potency [5]	Potency [6]	Potency [7]	outcome [8]	Potency [9]	outcome [10]
Cc1cc(C)c(N)cc1C	inactive	inactive	inactive	inactive	inactive	inactive				
CC(CO)CO	inactive	inactive	inactive	inactive	inactive	inactive				
CCCCCCCCCI	inactive	inactive	inactive	inactive	inactive	inactive				
CC(CCC(=O)O)C(=O)O (stereo not drawn)	inactive	inactive	inactive	inactive	inactive	inactive				
CCOC(=O)c1ccc(OCCN2C[C@H](O)[C@@H](O)[C@H](O)[C@H]2CO)cc1	inactive	inactive	inactive	inactive	inactive	inactive				
CN1CC(=O)N2[C@H](c3ccc4c(c3)OCO4)c3[nH]c4ccccc4c3C[C@@H]2C1=O	inactive	inactive	inactive	inactive	inactive	inactive				
C=CC(C)(CCC=C(C)C)OC(=O)CC(C)C (stereo not drawn)	inactive	inactive	inactive	inactive	inactive	inactive				
CC(C)=CC(=O)C=C(C)C	inactive	inactive	inactive	inactive	inactive	inactive				
O=c1c(O)c(-c2ccc(O)cc2)oc2cc(O)cc(O)c12	inactive	32.8 µM (active)	11.6 µM (active)	36.8 µM (active)	inactive	inactive				
Oc1cccc(O)c1O	inactive	26.6 µM (active)	48.1 µM (active)		inactive	inactive				
CCC(C)COC(=O)CC(C)C (stereo not drawn)	inactive	68.6 µM (active)	61.1 µM (active)	61.1 µM (active)		inactive				
Nc1nnc(-c2ccc([N+](=O)[O-])o2)o1	inactive	24.3 µM (active)	19.3 µM (active)	19.3 µM (active)		61.1 µM (active)				
O=C1c2ccccc2C(=O)C1c1ccc(Br)cc1	inactive	inactive		inactive	inactive	inactive	inactive	inactive	inactive	
CCCCCC[C@@H](O)C/C=C\CCCCCCCC(=O)OCC(O)CO (stereo partly drawn)	inactive	inactive		inactive	inactive		inactive	inactive	inactive	inactive
CCC1NC(=O)c2cc(S(N)(=O)=O)c(Cl)cc2N1 (stereo not drawn)	inactive	inactive		inactive	inactive	inactive				
O=C(O)c1ccc(OCCCOc2ccc(C(=O)O)cc2)cc1	inactive	inactive		inactive	inactive	inactive				
CC1(C)[C@@H](OC(=O)CCC(=O)O)CC[C@]2(C)[C@H]3C(=O)C=C4[C@@H]5C[C@@](C)(C(=O)O)CC[C@]5(C)CC[C@@]4(C)[C@]3(C)CC[C@@H]12	inactive	inactive	inactive	inactive		inactive				
